Records with an inconclusive call do not appear. Active and inactive are the calls of the source.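 Rule for the calls, unless noted: active = normalized viability below 100% at a tested concentration; inactive = the rest.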
Assays:
[1] = growth inhibition of DIPG glioma cells, dose response, cell-based, SU-DIPG-XVII, MIPE5.0, CellTiter-Glo, qHTS (AID 1347060; cut-off not given, nearly all actives have AC50 up to about 26 µM); settings: SU-DIPG-XVII viability, CellTiter-Glo ATP luminescence
[2] = viability loss in pontine glioma line – cell-based, SU-DIPG-XXV, MIPE5.0, CellTiter-Glo, qHTS, dose response (AID 1347065; cut-off not given, nearly all actives have AC50 up to about 26 µM;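 note: cells exposed to compound for 48 hours before ATP readout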); settings: CellTiter-Glo ATP luminescence
[3] = SU-DIPG-XXV glioma cell viability, MIPE5.0 library, qHTS (AID 1347068; cut-off not given, nearly all actives have IC50 up to about 30 µM)
[4] = sensitizers of A549 cells to miR-34 induction, primary screen, imaging, A549 dox-inducible miR-34, nuclei and caspase counts (AID 1347080;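 active = compounds whose cell count with miR-34 switched on is under 0.7 times the count with it off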); settings: A549 miR-34 inducible, Hoechst nuclei count, 48 h
[5] = survival rescue of mitochondrial mutant cells in low glucose, primary screen, MELAS cybrids, Rieske KO mouse fibroblasts, CellTiter-Glo (AID 1508586;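 active = mean z-score across replicates of 1.96 or higher in either the MELAS or the Rieske mutant cell line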;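 note: z relative to plate mean and SD of compound and empty wells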)
[6] = ovarian cancer cell viability with rucaparib, profiling panel, oncology-focused library, rucaparib conditional (AID 1508598); settings: patient-derived ovarian cancer cells, CellTiter-Glo viability, 144 h, stronger effect = lower value
[7] = LFS_MB_P medulloblastoma growth inhibition, cell-based, chromothripsis tumors, cisplatin or BGB combos (AID 1671449; in the data active = inhibition above about 80%;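 note: cells exposed for 96 hours; 0% = vehicle DMSO and 100% = killing by high DMSO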); settings: LFS_MB_P medulloblastoma cells
[8] = HDN33 neuroblastoma growth inhibition, cell-based, chromothripsis tumors, cisplatin or BGB combos (AID 1671450; in the data active = inhibition above about 80%;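 note: cells exposed to compound for four days; 0% = vehicle DMSO and 100% = cell killing by high DMSO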); settings: HDN33 neuroblastoma cells, stronger effect = higher value
[9] = ICB984 medulloblastoma cell growth inhibition, synergistic combos for chromothripsis tumors, cisplatin or BGB combos (AID 1671451; call rule not given here;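 note: cells exposed for 96 hours before readout; 0% = vehicle DMSO and 100% = killing by high DMSO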); settings: ICB984 medulloblastoma cells, drug combinations, stronger effect = higher value
[10] = LFS_MB_1R medulloblastoma cell growth inhibition, synergistic combos for chromothripsis tumors, cisplatin or BGB combos (AID 1671452; in the data active = inhibition above about 80%;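 note: cells exposed for 96 hours before readout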); settings: LFS_MB_1R medulloblastoma cells, stronger effect = higher value
[11] = HTB85 osteosarcoma cell growth inhibition, synergistic combos for chromothripsis tumors, BGB or cisplatin IC20 combos (AID 1671453; in the data active = inhibition above about 80%;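 note: cells exposed for 96 hours before readout; 0% = vehicle DMSO and 100% = high DMSO killing control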); settings: HTB85 osteosarcoma cells, drug combinations, stronger effect = higher value
[12] = CRL2098 osteosarcoma cell growth inhibition, synergistic combos for chromothripsis tumors, BGB or cisplatin IC20 combos (AID 1671454; in the data active = inhibition above about 80%;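 note: cells exposed for 96 h before readout; 0% = vehicle DMSO and 100% = killing by high DMSO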); settings: CRL2098 osteosarcoma cells, drug combinations, stronger effect = higher value
[13] = HD-MB03 medulloblastoma cell growth inhibition, synergistic combos for chromothripsis tumors, BGB or cisplatin IC20 combos (AID 1671455; in the data active = inhibition above about 83%;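 note: 0% = vehicle DMSO and 100% = high DMSO as cytotoxic control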); settings: HD-MB03 medulloblastoma cells, stronger effect = higher value
[14] = UWB1.289 ovarian carcinoma cell growth inhibition, synergistic combos for chromothripsis tumors, BGB or cisplatin combos (AID 1671456; in the data active = inhibition above about 80%;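 note: cells exposed to compound for four days; 0% = vehicle DMSO and 100% = killing by high DMSO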); settings: UWB1.289 ovarian carcinoma cells, stronger effect = higher value
[15] = LFS_MB_2R medulloblastoma cell growth inhibition, synergistic combos for chromothripsis tumors, cisplatin combos (AID 1671457; in the data active = inhibition above about 80%;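 note: cells exposed to compound for four days before readout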); settings: LFS_MB_2R medulloblastoma cells, stronger effect = higher value
[16] = MDA-MB-436 breast carcinoma cell growth inhibition, synergistic combos for chromothripsis tumors, BGB or cisplatin combos (AID 1671458; call rule not given here;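 note: cells exposed for 96 hours; 0% = vehicle DMSO and 100% = killing by high DMSO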); settings: MDA-MB-436 breast carcinoma growth inhibition, drug combinations, stronger effect = higher value
[17] = UWB1.289_BRCA1 ovarian cancer growth, cell-based, BGB or cisplatin combinations (AID 1671459; in the data active = inhibition above about 80%); settings: UWB1.289 BRCA1 ovarian carcinoma, drug combinations, stronger effect = higher value
[18] = human astrocyte viability loss, single and combined drugs, cytotoxicity control for chromothriptic childhood tumor combination screen, cell-based, BGB or cisplatin IC20 combos (AID 1671460; in the data active = inhibition above about 80%;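 note: cells exposed to compounds for 96 hours before viability readout; 0% = vehicle and 100% = killing control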); settings: Human astrocytes, drug combinations, stronger effect = higher value
[19] = growth inhibition of BT084 medulloblastoma cells, cell-based, ICGC_MB145, cisplatin and BGB IC40 combos (AID 1671461; in the data active = inhibition above about 80%;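 note: cells exposed to drugs for 96 hours; 0% = vehicle DMSO and 100% = high DMSO full killing control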); settings: drug combinations, stronger effect = higher value
[20] = growth inhibition of RCMB18 medulloblastoma cells, cell-based, cisplatin and BGB IC40 combos (AID 1671462; in the data active = inhibition above about 80%;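 note: cells exposed to compound for four days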); settings: stronger effect = higher value
[21] = growth inhibition of CRL1545 osteosarcoma cells, cell-based, cisplatin and BGB IC20 combos (AID 1671464; in the data active = inhibition above about 80%;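 note: cells exposed to compound for 96 hours before readout; 0% = vehicle DMSO and 100% = high DMSO killing control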); settings: stronger effect = higher value
[22] = measured here: combination with BGB IC40, at 0.05 µM
[23] = measured here: with BGB IC20 combination, at 0.5 µM
[24] = measured here: with cisplatin IC20 combination, at 0.5 µM
[25] = measured here: combination with cisplatin, at 0.5 µM
[26] = measured here: combination with cisplatin, at 5 µM

## COc1ccc(-n2c(SCCCN3C(=O)c4cccc5cccc(c45)C3=O)nnc2-c2ccncc2)cc1
[1]
  outcome: inactive
[2]
  outcome: inactive
[3]
  outcome: inactive
[4]; stronger effect = lower value, cell number ratio, induced over uninduced
  fold change: 0.884 (inactive)
[4]; measured here: relative caspase fold change +Dox/-Dox
  fold change: 0.42
[4]; measured here: total cells with miR-34 induction, stronger effect = lower value
  cell count: 6580
[4]; measured here: total cells without miR-34 induction
  cell count: 7440
[5]; MELAS cybrid survival, CellTiter-Glo 48 h, stronger effect = higher value
  z-score: -0.376 (inactive)
[5]; Rieske KO mouse fibroblast survival, CellTiter-Glo 72 h
  z-score: 1.13
[6]; at 0.000305 µM, OCI-C5x cells, with rucaparib 10 µM, 100% = cells with rucaparib alone
  viability: 118% (inactive)
[6]; at 0.000305 µM, OCI-C5x cells, without rucaparib
  viability: 116% (inactive)
[6]; at 0.000305 µM, OCI-P5x cells, with rucaparib 20 µM, 100% = cells with rucaparib alone
  viability: 101% (inactive)
[6]; at 0.000305 µM, OCI-P5x cells, without rucaparib
  viability: 100% (inactive)
[6]; at 0.00122 µM, OCI-C5x cells, with rucaparib 10 µM, 100% = cells with rucaparib alone
  viability: 120% (inactive)
[6]; at 0.00122 µM, OCI-C5x cells, without rucaparib
  viability: 121% (inactive)
[6]; at 0.00122 µM, OCI-P5x cells, with rucaparib 20 µM, 100% = cells with rucaparib alone
  viability: 101% (inactive)
[6]; at 0.00122 µM, OCI-P5x cells, without rucaparib
  viability: 99.9% (active)
[6]; at 0.00488 µM, OCI-C5x cells, with rucaparib 10 µM, 100% = cells with rucaparib alone
  viability: 117% (inactive)
[6]; at 0.00488 µM, OCI-C5x cells, without rucaparib
  viability: 117% (inactive)
[6]; at 0.00488 µM, OCI-P5x cells, with rucaparib 20 µM, 100% = cells with rucaparib alone
  viability: 94.7% (active)
[6]; at 0.00488 µM, OCI-P5x cells, without rucaparib
  viability: 104% (inactive)
[6]; at 0.0195 µM, OCI-C5x cells, with rucaparib 10 µM, 100% = cells with rucaparib alone
  viability: 125% (inactive)
[6]; at 0.0195 µM, OCI-C5x cells, without rucaparib
  viability: 121% (inactive)
[6]; at 0.0195 µM, OCI-P5x cells, with rucaparib 20 µM, 100% = cells with rucaparib alone
  viability: 102% (inactive)
[6]; at 0.0195 µM, OCI-P5x cells, without rucaparib
  viability: 101% (inactive)
[6]; at 0.0781 µM, OCI-C5x cells, with rucaparib 10 µM, 100% = cells with rucaparib alone
  viability: 125% (inactive)
[6]; at 0.0781 µM, OCI-C5x cells, without rucaparib
  viability: 118% (inactive)
[6]; at 0.0781 µM, OCI-P5x cells, with rucaparib 20 µM, 100% = cells with rucaparib alone
  viability: 95.3% (active)
[6]; at 0.0781 µM, OCI-P5x cells, without rucaparib
  viability: 98.1% (active)
[6]; at 0.313 µM, OCI-C5x cells, with rucaparib 10 µM, 100% = cells with rucaparib alone
  viability: 138% (inactive)
[6]; at 0.313 µM, OCI-C5x cells, without rucaparib
  viability: 130% (inactive)
[6]; at 0.313 µM, OCI-P5x cells, with rucaparib 20 µM, 100% = cells with rucaparib alone
  viability: 95.5% (active)
[6]; at 0.313 µM, OCI-P5x cells, without rucaparib
  viability: 77.9% (active)
[6]; at 1.25 µM, OCI-C5x cells, with rucaparib 10 µM, 100% = cells with rucaparib alone
  viability: 129% (inactive)
[6]; at 1.25 µM, OCI-C5x cells, without rucaparib
  viability: 128% (inactive)
[6]; at 1.25 µM, OCI-P5x cells, with rucaparib 20 µM, 100% = cells with rucaparib alone
  viability: 89.8% (active)
[6]; at 1.25 µM, OCI-P5x cells, without rucaparib
  viability: 77.7% (active)
[6]; at 5 µM, OCI-C5x cells, with rucaparib 10 µM, 100% = cells with rucaparib alone
  viability: 113% (inactive)
[6]; at 5 µM, OCI-C5x cells, without rucaparib
  viability: 123% (inactive)
[6]; at 5 µM, OCI-P5x cells, with rucaparib 20 µM, 100% = cells with rucaparib alone
  viability: 98.5% (active)
[6]; at 5 µM, OCI-P5x cells, without rucaparib
  viability: 86.5% (active)
[7]; at 0.5 µM, stronger effect = higher value
  inhibition: 9.82% (inactive)
[7]; measured here: combination with BGB IC20, at 0.005 µM
  inhibition: 9.58%
[7]; measured here: combination with BGB IC40, at 0.005 µM
  inhibition: -35.2%
[7]; [22]
  inhibition: -11%
[7]; measured here: combination with cisplatin, at 0.5 µM, stronger effect = higher value
  inhibition: 82.2%
[7]; measured here: combination with cisplatin, at 5 µM, stronger effect = higher value
  inhibition: -43.7%
[8]; BGB combo, at 5 µM
  inhibition: -3.81%
[8]; at 0.5 µM
  inhibition: 4% (inactive)
[8]; cisplatin combo, at 5 µM
  inhibition: 14.9%
[8]; [23]
  inhibition: -3.11%
[8]; [24]
  inhibition: 10.7%
[8]; single agent, at 5 µM
  inhibition: 26.4%
[9]; BGB IC20 combo, at 0.005 µM
  inhibition: -14.7%
[9]; BGB IC40 combo, at 0.005 µM
  inhibition: -33.9%
[9]; BGB IC40 combo, at 0.05 µM
  inhibition: -28.6%
[9]; at 0.5 µM
  inhibition: -17.9% (inactive)
[9]; cisplatin combo, at 0.05 µM
  inhibition: -33.7%
[9]; cisplatin combo, at 0.5 µM
  inhibition: -25.4%
[9]; cisplatin combo, at 5 µM
  inhibition: -32.6%
[9]; measured here: 5 uM single agent, at 5 µM
  inhibition: -15.5%
[10]; at 0.5 µM
  inhibition: -13.2% (inactive)
[10]; [22]
  inhibition: -35.9%
[10]; [25]
  inhibition: -19.9%
[10]; [26]
  inhibition: -31.3%
[11]; at 0.5 µM
  inhibition: -0.55% (inactive)
[11]; measured here: with BGB IC20, at 0.5 µM
  inhibition: 6.74%
[11]; measured here: with BGB IC20, at 5 µM
  inhibition: 0.541%
[11]; measured here: with cisplatin IC20, at 0.5 µM
  inhibition: -17.9%
[11]; measured here: with cisplatin IC20, at 5 µM
  inhibition: -0.549%
[11]; single agent, at 5 µM
  inhibition: 19.7%
[12]; at 0.5 µM
  inhibition: -27.6% (inactive)
[12]; measured here: combination with BGB at IC20, at 0.5 µM
  inhibition: -23.3%
[12]; measured here: combination with cisplatin at IC20, at 0.5 µM
  inhibition: -22.2%
[13]; at 0.5 µM
  inhibition: -0.19% (inactive)
[13]; measured here: combo with BGB at IC20, at 0.5 µM
  inhibition: -1.2%
[13]; measured here: combo with cisplatin at IC20, at 0.5 µM
  inhibition: 6.56%
[14]; at 0.5 µM
  inhibition: 1.01% (inactive)
[14]; measured here: inhibition with BGB combination, at 0.05 µM
  inhibition: -4.64%
[14]; measured here: inhibition with cisplatin combination, at 0.05 µM
  inhibition: -4.19%
[15]; at 0.5 µM
  inhibition: -15% (inactive)
[15]; [25]
  inhibition: -8.95%
[15]; [26]
  inhibition: -20.5%
[16]; at 0.5 µM
  inhibition: -5.31% (inactive)
[16]; measured here: BGB combination, at 0.5 µM
  inhibition: -12%
[16]; measured here: BGB combination, at 5 µM
  inhibition: -10.9%
[16]; measured here: cisplatin combination, at 0.5 µM
  inhibition: -2.01%
[16]; measured here: cisplatin combination, at 5 µM
  inhibition: -2.78%
[17]; BGB combination, concentration series, at 5 µM
  inhibition: 7.08%
[17]; at 0.5 µM
  inhibition: 1.18% (inactive)
[17]; cisplatin combination, concentration series, at 5 µM
  inhibition: 13.2%
[18]; at 0.5 µM
  inhibition: 16% (inactive)
[18]; measured here: combo with BGB IC20, at 0.5 µM
  inhibition: 24.6%
[18]; measured here: combo with cisplatin IC20, at 0.5 µM
  inhibition: 15.9%
[19]; at 0.5 µM
  inhibition: 3.66% (inactive)
[19]; cisplatin combination, at 0.5 µM
  inhibition: 8.14%
[19]; cisplatin combination, at 5 µM
  inhibition: -2.96%
[19]; measured here: BGB IC40 combination 0.05 uM, at 0.05 µM
  inhibition: 15.7%
[19]; single agent, at 5 µM
  inhibition: -22%
[20]; at 0.5 µM
  inhibition: -7.05% (inactive)
[20]; cisplatin combo, at 5 µM
  inhibition: 17.7%
[20]; measured here: BGB IC40 combination, at 0.05 µM
  inhibition: -27.1%
[20]; [25]
  inhibition: 26.9%
[20]; single agent, at 5 µM
  inhibition: -22.4%
[21]; at 0.5 µM
  inhibition: -5.28% (inactive)
[21]; [23]
  inhibition: -6.44%
[21]; [24]
  inhibition: -4.7%
[21]; single agent, at 0.05 µM
  inhibition: -13.5%
[21]; single agent, at 5 µM
  inhibition: 7.92%

Source: PubChem BioAssay
